Only some compounds are listed: those with a hit (about 1.5% of all), similar ones and a draw of the others.
BLM helicase inh: blocks DNA unwinding by human BLM helicase; recombinant BLM DNA unwinding, fluorescence dequenching; Potency, µM (series often up to 56.1 µM), inactives show at the top dose activity change, negative = inhibition, hits mostly inhibitors; hit rate 0.2% among 350,000;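 note: potency is the fitted concentration of half-maximal effect; plate controls were vehicle for no effect and no enzyme for full effect; nearly all actives have a fitted effect of over 35% in size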
APE1 inh-1: blocks human APE1 abasic DNA cleavage; Potency, µM (highest dose often 65.8 µM), without a hit: top-dose activity change, negative = inhibition, actives largely listed as inhibitors; recombinant APE1, TAMRA/BHQ-2 abasic DNA cleavage fluorescence; hit rate 0.35% among 350,000; AID 2517;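 note: potency is the fitted concentration of half-maximal effect; plate controls were vehicle for no effect and reference inhibitor for full effect; nearly all actives have a fitted effect of over 55% in size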
Target sequence (P27695 whole entry, looked up): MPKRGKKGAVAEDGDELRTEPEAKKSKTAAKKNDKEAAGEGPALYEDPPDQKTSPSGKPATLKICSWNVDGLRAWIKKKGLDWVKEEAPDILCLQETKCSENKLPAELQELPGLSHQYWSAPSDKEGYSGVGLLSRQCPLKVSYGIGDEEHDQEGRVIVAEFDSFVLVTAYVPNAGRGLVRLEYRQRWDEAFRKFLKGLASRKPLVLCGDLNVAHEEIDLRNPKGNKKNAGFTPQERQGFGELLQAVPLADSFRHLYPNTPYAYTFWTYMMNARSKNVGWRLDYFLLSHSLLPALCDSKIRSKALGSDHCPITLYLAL
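Activity was derived from the fluorescence gain between first and third kinetic reads (60 s intervals, ex 525/em 598 nm) after 50 nM THF-abasic TAMRA/BHQ-2 duplex was added to 0.75 nM APE1 preincubated 15 min with compound.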
RECQ1 inh: inhibitors of human RECQ1 DNA helicase. RECQ1 DNA unwinding, red fluorescence kinetic read. P46063. hit rate 0.54% among 240,000. Potency, µM (series often up to 57.3 µM), inactives show at the top dose activity, negative = inhibition, hits mostly inhibitors. AID 2549;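 note: potency is the fitted concentration of half-maximal effect; plate controls were vehicle for no effect and no enzyme for full effect; nearly all actives have a fitted effect of over 30% in size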
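50 nM RECQ1T1 preincubated 15 min with compound in Tris pH 8.0 buffer with MgCl2, DTT, Tween-20 and 2.5 ug/ml poly(dI-dC); started with 200 nM TAMRA/BHQ-2 forked duplex and 2 mM ATP. Unwinding read as fluorescence (525/598 nm), two reads 2 h apart.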
KAT2A inh: GCN5L2 (KAT2A) acetyltransferase inhibition | GCN5L2 HAT assay, ThioGlo1 CoA-SH fluorescence | Potency, µM (series often up to 58.9 µM), inactives show at the top dose activity change, negative = inhibition, usual class: inhibitors | hit rate 0.21% among 390,000; note: potency is the fitted concentration of half-maximal effect
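Compounds, pin-transferred from DMSO stocks, meet 20nM GCN5L2 for 15 min before the reaction begins with H3(1-25) peptide (75uM) and acetyl-CoA (70uM). Thiol-reactive ThioGlo1 reports CoA release over 20 min at room temperature.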
FEN1 inhibitor: blocks human flap endonuclease 1; Recombinant FEN1 flap cleavage, fluorescence, 15 min; hit rate 0.35% among 390,000; Potency, µM (top dose mostly 114 µM), for the others: top-dose activity change, negative = inhibition, hits mostly inhibitors; AID 588795; note: potency is the fitted concentration of half-maximal effect; nearly all actives have a fitted effect of over 65% in size
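Compounds are tested as a concentration series against 10 nM FEN1; after a 15 min room-temperature preincubation, 50 nM substrate starts cleavage, with plate reads at 0 and 15 min. Normalized responses are fitted by a Hill equation.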
PI5P4Ka inh: blocks human PI5P4K alpha kinase activity. P48426. PI5P4Kalpha enzyme, ADP-Glo luminescence, 60 min; stronger effect = lower value. max response, %. hit rate 1.2% among 330,000. AID 652105; active = max response of -50% or lower; inconclusive = between -30% and -50%; inactive = -30% or higher; note: value at the top dose of about 77 µM
Target sequence (P48426 whole entry, looked up): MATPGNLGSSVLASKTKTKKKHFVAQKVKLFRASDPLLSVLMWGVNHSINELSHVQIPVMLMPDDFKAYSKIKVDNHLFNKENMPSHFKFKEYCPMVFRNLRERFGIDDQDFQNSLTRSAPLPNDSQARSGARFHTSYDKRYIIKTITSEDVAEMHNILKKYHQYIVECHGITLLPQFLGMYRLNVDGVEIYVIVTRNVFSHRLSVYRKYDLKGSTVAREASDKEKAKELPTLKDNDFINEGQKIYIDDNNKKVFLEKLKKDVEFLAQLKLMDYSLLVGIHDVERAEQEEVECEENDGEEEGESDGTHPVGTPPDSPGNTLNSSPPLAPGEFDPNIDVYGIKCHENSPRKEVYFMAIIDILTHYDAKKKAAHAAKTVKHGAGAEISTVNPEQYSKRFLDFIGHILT
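Quantitative HTS of the MLSMR library against PI5P4Kalpha with substrate. ATP added last at 5 microM final; room temperature, 60 minutes. Remaining ATP depleted, ADP converted and read as luminescence.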
APE1 dye cs: counter-screen for APE1 inhibitors: DNA dye displacement; shares compounds with APE1 inh-1; DNA fluorescent dye displacement counterscreen, fluorescence; Potency, µM (series often up to 28.5 µM), inactives show at the top dose activity change, negative = inhibition, most hits filed as inhibitors; hit rate 7% among 480;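 note: loss of thiazole orange fluorescence as the dye is displaced from duplex DNA; potency is the fitted concentration of half-maximal effect; 0% = ThO with dsDNA and no compound and -100% = ThO without dsDNA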
Endo IV inh: counter-screen for APE1 inhibitors: inhibitors of E. coli endonuclease IV; E. coli Endo IV, fluorogenic AP-site DNA cleavage; hit rate 4% among 560; Potency, µM (doses to about 27.1 µM), for the others: top-dose activity change, negative = inhibition, most hits filed as inhibitors; AID 2565; shares compounds with APE1 inh-1;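 note: potency is the fitted concentration of half-maximal effect; plate controls were uninhibited enzyme wells for no effect and no enzyme buffer wells for full effect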
APE1 inh-2: APE1 (human) endonuclease inhibition, confirmation; hit rate 44% among 750; purified APE1, fluorogenic abasic-site DNA cleavage; AID 2572; Potency, µM (series often up to 57.1 µM), without a hit: at the highest dose activity change, negative = inhibition, hits mostly inhibitors; shares compounds with APE1 inh-1; note: potency is the fitted concentration of half-maximal effect; nearly all actives have a fitted effect of over 30% in size
APE1 FP inh: compounds that displace a DNA probe from human APE1; shares compounds with APE1 inh-1; APE1 binding to TAMRA-labelled double-stranded DNA, fluorescence polarization displacement; Potency, µM (top dose mostly 28.5 µM), inactives show at the highest dose activity, negative = inhibition, most hits filed as inhibitors; hit rate 7% among 480; note: potency is the fitted concentration of half-maximal effect
* hit, by the source's call; i = inactive; ? = inconclusive; / = no result shown; ! = repeats disagree; [ ] = remark or other dose. Unless noted, calls come from the whole dose curve; as a rule, active = well fitted curve in the direction sought with a large enough effect; inconclusive = small, poorly fitted or top-dose-only effect, or another doubt; inactive = no such curve, though single readings can be large; an effect the other way counts as inactive or inconclusive. Unless noted, % is set by controls: 0 for no effect and ±100 for the full control effect.

SMILES	BLM helicase inh	APE1 inh-1	RECQ1 inh	KAT2A inh	FEN1 inhibitor	PI5P4Ka inh	APE1 dye cs	Endo IV inh	APE1 inh-2	APE1 FP inh
CC(=O)Oc1ccc(-c2cc3c(OC(C)=O)cc(OC(C)=O)cc3oc2=O)cc1	/	/	/	/	-4%	-56*	/	/	/	/
O=S(=O)(NCCNC/C=C/c1ccc(Br)cc1)c1cccc2cnccc12	/	2%	-6%	-24%	/	/	/	/	/	/
Cc1c(C(=O)O)c(O)cc2c1C(=O)c1c(O)c([C@H]3O[C@H](CO)[C@@H](O)[C@H](O)[C@H]3O)c(O)c(O)c1C2=O	-11%	10µM*!	32µM*!	?	50µM*	/	?	-118%[57.1 µM]	3.2µM*	?
O=c1oc2c3c4c(cc2s1)CCCN4CCC3	?	28µM*	28µM*	-11%	?	/	0%	46%	16µM*	-1%
Cc1ccsc1/C=N/N=C/c1sccc1C	-10%	36%	/	-10%	16%	-1	/	/	/	/
C=CC[C@H](c1ccc(F)cc1)N(CC(C)C)S(=O)(=O)C=C	/	/	/	/	-19%	/	/	/	/	/
C#CCOCCOCCOCCNc1nc(N2CCN(C(=O)[C@H](CCCCN)n3cc([C@@H](N)C(C)CC)nn3)CC2)nc(N2CCN(C(=O)[C@H](Cc3cc4ccccc4[nH]3)n3cc([C@@H](N)C(C)CC)nn3)CC2)n1 (stereo partly drawn)	/	1%	/	0%	-9%	-57*	/	/	/	/
O=C(Nc1nc(-c2ccccc2)cs1)c1ccco1	3%	1%	-1%	-6%	-12%	3	/	/	/	/
Cc1ccccc1NC(=O)CSc1nnc(-c2ccco2)c(-c2ccco2)n1	1%	4.5µM*	i	?	56µM*	-66*	-24%	15%	16µM*	-8%
CC(=O)OCC1=C(C(=O)O)N2C(=O)[C@@H](NC(=O)CSc3ccncc3)[C@H]2SC1	/	25µM*!	-13%	-3%	-7%	-4	/	16µM*	7.9µM*	/
Cn1c(=O)c(NC2CCCCC2)c2c3c(cccc31)C(=O)c1ccccc1-2	1%	1%	i	-5%	-18%	13	/	/	/	/
NC(=O)C1CCN(C2CC(=O)NC2=O)CC1 (stereo not drawn)	-3%	?	-3%	-5%	3%	-4	-5%	-1%	?	9%
O=S(=O)(c1ccccc1Cl)N1CCN(c2nc(-c3ccccc3)nc3ccccc23)CC1	/	/	/	/	-18%	/	/	/	/	/
CC1=CCC2C(=O)N(c3nc4ccccc4n3C)C(=O)C2C1 (stereo not drawn)	3%	?	-12%	/	2%	/	/	/	40µM*	/
CC1CC(=O)c2c(cc3c(-c4c(O)cc(O)c5c(O)c6c(cc45)OC(C)CC6=O)c(O)cc(O)c3c2O)O1 (stereo not drawn)	-21%	?	18µM*	?	14µM*	-80*	4.5µM*	?	?	-12%
CC1=C(C(=O)OCc2ccccc2)C(c2ccc(Cl)cc2)NC(=O)N1CCCCCC(=O)O (stereo not drawn)	0%	5%	13%	-7%	-11%	-10	/	/	/	/
O=C(CSc1nc2cc(Cl)c(Cl)cc2[nH]1)c1ccc2c(c1)OCO2	-15%	?	-2%	-4%	-9%	0	36%	-2%	?	10%
CCCC1([C@H](O)C/C=C/[C@H]2[C@H](O)CC(=O)[C@@H]2CCCCCCC(=O)OC)CCC1	-14%	-1%	-14%	-10%	/	/	/	/	/	/
CN(C)C(=O)c1ccc(-c2ccc3ncnc(NCc4cccs4)c3c2)cc1	-5%	10µM*	-7%	-15%	/	/	?	-77%[57.1 µM]	7.9µM*	22%[57.1 µM]
O=C(CSc1ccsc1[N+](=O)[O-])Nc1cccc(F)c1	-21%	?	?	-19%	?	-77*	?	18%	14µM*	-20%
COc1ccccc1/C=N/Nc1cc(C)nc2ccc(C)cc12	-14%	38%	/	-9%	5%	15	/	/	/	/
Nc1cc(C(=O)O)ccc1Sc1ccccc1C(=O)O	6%	?	28%	-26%	-6%	?	/	/	-10%	/
O=C(O)CC[C@@H](C(=O)O)N1C(=O)c2ccccc2C1=O	0%	?	-5%	-12%	11%	1	-4%	6%	?	-2%
Cc1nc(N=Nc2ccc(S(=O)(=O)O)cc2S(=O)(=O)O)c(COP(=O)(O)O)c(C=O)c1O	-4%	32µM*!	-3%	?	/	/	/	-1%[57.1 µM]	-6%	/
O=c1c(O)c(-c2ccc(O)c(O)c2)oc2cc(O)ccc12	-26%	?	3.2µM*!	/	?	?	2.8µM*	232%[57.1 µM]	0.89µM*	6%[57.1 µM]
CS(=O)(=O)C1=NSC2=NC(=O)/C(=C\c3cccn3-c3ccc(Cl)cc3)C(=N)N21	?	?	-20%	-23%	-18%	-81*	/	/	14µM*	/
O=C(Nc1cccc(C(F)(F)F)c1)c1cnn(-c2cccc(F)c2)c1C1CCNCC1	-7%	/	/	12%	-2%	/	/	/	/	/
COc1cc(/C=C/c2ccccc2)oc(=O)c1	/	3%	1%	/	/	/	/	/	/	/
COc1ccc(-c2nnc3n2N=C(c2ccc(OC)c(OC)c2)CS3)cc1	1%	10%	i	/	/	/	/	/	/	/

High-throughput results (PubChem)
